The values that follow come from PubChem BioAssay.

Active and inactive are the calls of the source.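 How the source made its calls, unless noted: active means compounds whose cell count with miR-34 switched on is under 0.7 times the count with it off; inactive means the rest.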 Where a SMILES comes first, the peptide text is derived from it. The star is where a group is joined. Cbz = O=C(OCc1ccccc1)*; CH2F = FC*

One test can be described thus: circadian clock period modulators, cell-based, LOPAC library, luminescence reporter (AID 2774; call rule not given here;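 further: values are relative to mean of DMSO wells on each plate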). Particulars: circadian reporter cells, at 7 µM, actives lie on both sides.
Regarding `CCCCCCCCCCCCCCC[C@H](O)[C@H](N)CO`, the period change was -0.08 h (inactive).
The same measure, in the same setting: next, `NCCNS(=O)(=O)c1cccc2cnccc12`: 0.39 h (inactive); `N#Cc1c(-c2ccccc2)no[n+]1[O-]`: -0.17 h (inactive).
For `CCCCC/C=C\CC(O)/C=C/c1cccc(CC(O)CCCCO)n1` (centres undefined), the period change was 0.025 h (inactive).

The nature of a further test: hESC survival regulators, cell-based (AID 493140; call rule not given here;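 further: cells exposed to compounds for four days before counting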). The note with it: human embryonic stem cell survival screen; active compounds read high.
In the case of `CCCCC/C=C\C\C=C/C=C/C=C/[C@@H](SCC(NC(C)=O)C(=O)O)[C@@H](O)CCCC(=O)O` (some centres undefined), the survival was 136 (inactive).
Still for that read-out and setting: under `CCCCCCCCCC(=O)N[C@H](CN1CCOCC1)[C@H](O)c1ccccc1` stands 80.8 (inactive); under `O=Cc1c2[nH]c3ccccc3c2cc2[nH]c3ccccc3c12`, 124 (inactive).
Same read-out and setting: under `CCCCCC(=O)/C=C/C=C\CCCCCCCC(=O)O` stands 99.8 (inactive).
Take `CCCCC/C=C\C/C=C\CCCCCCCC(=O)NCC(=O)O`: the survival was 52.3 (inactive).
On the same count and under the same terms, under `CCCCCC1OC1C/C=C\C/C=C\C/C=C\CCCC(=O)O` (centres undefined) stands 88.4 (inactive).
Turning to `CCCCC[C@H](O)/C=C/C=C\C/C=C\C/C=C\CCCC(=O)O`, the survival was 53.7 (inactive).
Still for that read-out and setting: under `CCCCCCCCCCOCCC(=O)O` stands 53.3 (inactive); under `CCCCC[C@H](O)/C=C/C=C\CCCCCCCC(=O)O`, 87.8 (inactive).
Still for that read-out and setting: next, `COCc1cc(O)c(O)c(O)c1-c1c(COC)cc(O)c(O)c1O`: 106 (inactive); `CCCCC/C=C\C/C=C\C/C=C\CC1OC1CCCC(=O)O` (centres undefined): 114 (inactive); `CCCCC/C=C\C/C=C\CCCCCCCC(N)=O`: 66.5 (inactive).
Same read-out and setting: next, `O=C(O)c1cc(N(Cc2ccccc2O)Cc2cc(O)ccc2O)ccc1O`: 94.2 (inactive); `CC(=O)N[C@@H](CSC/C=C(\C)CCC=C(C)C)C(=O)O`: 97.5 (inactive); `COCCCCCCCCCCCC(=O)O`: 81.7 (inactive).
Regarding `NCCNS(=O)(=O)c1cccc2cnccc12`, the survival is 266 (active).
On the same count and under the same terms, next, `N#CC(C#N)=C(N)/C(C#N)=C/c1ccc2[nH]ccc2c1`: 107 (inactive); `CCCCCCCCCCC/C=C\C/C=C\CCCC(=O)O`: 98.8 (inactive); `CCCCC/C=C\C/C=C\CC1OC1C/C=C\CCCC(=O)O` (centres undefined): 95.7 (inactive).
The same measure, in the same setting: next, `CCCCC[C@H](O)/C=C/C=C\C=C\C=C\[C@@H](O)[C@@H](O)CCCC(=O)O`: 89.1 (inactive); `CCCCCCCCCCCCCC(=O)N[C@@H](C)[C@H](O)c1ccccc1`: 95 (inactive).
On the same count and under the same terms, next, `CC(C)n1cnc2c(NCc3ccccc3)nc(NCCO)nc21`: 106 (inactive); `CCCCCCCCCCCCCCCC(=O)N[C@H](CN1CCOCC1)[C@H](O)c1ccccc1`: 83.7 (inactive).
In the case of `CCCCCCCCCCCCCCCC(=O)N[C@@H](COP(=O)(O)O)C(=O)O`, the survival was 91.8 (inactive).
Still for that read-out and setting: next, `COc1c(C=O)c(O)cc2c1C(=O)c1ccccc1C2=O`: 93.2 (inactive); `CCCCCCCCCCCCC/C=C/[C@@H](O)[C@H](CO)NC(=O)CCCCCCCCCCCCCCC`: 62.8 (inactive); `CC/C=C\C/C=C\C/C=C\CCCCCCCCCCCC(=O)O`: 81.8 (inactive).
The same measure, in the same setting: under `CCCCC/C=C\C/C=C\C/C=C\C/C=C\CCCC(=O)O[C@@H](CO)COCCCCCCCCCCCCCCCC` stands 92.7 (inactive).
The same measure, in the same setting: under `CCCCC[C@H](O)C/C=C1/C(=O)C=C[C@@H]1C/C=C\CCCC(=O)O` stands 95.5 (inactive).
With `CCCCC/C=C\CC(O)/C=C/c1cccc(CC(O)CCCCO)n1` (centres undefined), the survival was 97.4 (inactive).

The next test can be described thus: sensitizers of A549 cells to miR-34 induction, primary screen, imaging, A549 dox-inducible miR-34, nuclei and caspase counts (AID 1347080). Particulars: A549 miR-34 inducible, Hoechst nuclei count, 48 h; active compounds read low; cell number ratio, induced over uninduced.
With `CC(C)c1cccc(O)c(=O)c1`, the fold change is 0.903 (inactive).
On the same count and under the same terms, under `CCCCC/C=C\C\C=C/C=C/C=C/[C@@H](SCC(NC(C)=O)C(=O)O)[C@@H](O)CCCC(=O)O` (some centres undefined) stands 0.952 (inactive); under `CCOC(=O)C1OC1C(=O)NC(CC(C)C)C(=O)NCCC(C)C` (centres undefined), 0.903 (inactive); under `CCCCCCCCCC(=O)N[C@H](CN1CCOCC1)[C@H](O)c1ccccc1`, 0.988 (inactive).
The same measure, in the same setting: under `O=Cc1c2[nH]c3ccccc3c2cc2[nH]c3ccccc3c12` stands 0.873 (inactive); under `CCCCCC(=O)/C=C/C=C\CCCCCCCC(=O)O`, 0.995 (inactive); under `CCCCCCCCCCCCCCCCOC[C@H](CO)OC`, 0.866 (inactive).
On the same count and under the same terms, under `CCCCC/C=C\C/C=C\CCCCCCCC(=O)NCC(=O)O` stands 0.95 (inactive); under `CCCCCCCCCCCCCCC[C@H](O)[C@H](N)CO`, 0.911 (inactive); under `CCCCCC1OC1C/C=C\C/C=C\C/C=C\CCCC(=O)O` (centres undefined), 0.949 (inactive).
Regarding `CCCCC[C@H](O)/C=C/C=C\C/C=C\C/C=C\CCCC(=O)O`, the fold change is 1.03 (inactive).
On the same count and under the same terms, next, `CCCCCCCCCCOCCC(=O)O`: 0.905 (inactive).
On to `CCCCC[C@H](O)/C=C/C=C\CCCCCCCC(=O)O`, for which the fold change is 0.929 (inactive).
For the compound `COCc1cc(O)c(O)c(O)c1-c1c(COC)cc(O)c(O)c1O`, the fold change was 1.2 (inactive).
`CCCCC/C=C\C/C=C\C/C=C\CC1OC1CCCC(=O)O` (centres undefined): the fold change is 0.939 (inactive).
As to `CCCCC/C=C\C/C=C\CCCCCCCC(N)=O`, the fold change is 0.981 (inactive).
As to `O=C(O)c1cc(N(Cc2ccccc2O)Cc2cc(O)ccc2O)ccc1O`, the fold change is 0.907 (inactive).
The same measure, in the same setting: next, `CC(=O)N[C@@H](CSC/C=C(\C)CCC=C(C)C)C(=O)O`: 0.983 (inactive).
Still for that read-out and setting: next, `COCCCCCCCCCCCC(=O)O`: 0.981 (inactive); `NCCNS(=O)(=O)c1cccc2cnccc12`: 1.1 (inactive); `CC(C)[C@@H]1NC(=O)[C@H](Cc2ccccc2)NC(=O)[C@@H](CC(=O)O)NC(=O)CNC(=O)[C@H](CCCN=C(N)N)NC1=O`: 1.03 (inactive).
On the same count and under the same terms, under `N#CC(C#N)=C(N)/C(C#N)=C/c1ccc2[nH]ccc2c1` stands 1.01 (inactive).
Consider `CCCCCCCCCCC/C=C\C/C=C\CCCC(=O)O`, for which the fold change is 0.918 (inactive).
On the same count and under the same terms, under `CCCCC/C=C\C/C=C\CC1OC1C/C=C\CCCC(=O)O` (centres undefined) stands 1.01 (inactive); under `CCCCC[C@H](O)/C=C/C=C\C=C\C=C\[C@@H](O)[C@@H](O)CCCC(=O)O`, 0.912 (inactive).
Same read-out and setting: under `COC(=O)C[C@H](NC(=O)[C@H](C)NC(=O)[C@@H](NC(=O)OCc1ccccc1)C(C)C)C(=O)CF` (Cbz-Val-Ala-Asp(OMe)-CH2F) stands 0.848 (inactive).
Consider `CCCCCCCCCCCCCC(=O)N[C@@H](C)[C@H](O)c1ccccc1`, for which the fold change was 0.995 (inactive).
On the same count and under the same terms, next, `CC(=O)OCOC(c1cc([N+](=O)[O-])ccc1Oc1ccc(Br)cc1)P(=O)(OCOC(C)=O)OCOC(C)=O` (centres undefined): 1.27 (inactive).
Still for that read-out and setting: under `CC(C)n1cnc2c(NCc3ccccc3)nc(NCCO)nc21` stands 1.14 (inactive); under `CCCCCCCCCCCCCCCC(=O)N[C@H](CN1CCOCC1)[C@H](O)c1ccccc1`, 1 (inactive).
Still for that read-out and setting: under `CCCCCCCCCCCCCCCC(=O)N[C@@H](COP(=O)(O)O)C(=O)O` stands 0.975 (inactive); under `CCCCC/C=C\C\C=C/C=C/C=C/[C@@H](SC[C@H](NC(=O)CC[C@H](N)C(=O)O)C(=O)NCC(=O)O)[C@@H](O)CCCC(=O)O`, 1.08 (inactive).
As for `COc1c(C=O)c(O)cc2c1C(=O)c1ccccc1C2=O`, the fold change was 0.91 (inactive).
Still for that read-out and setting: next, `N#Cc1c(-c2ccccc2)no[n+]1[O-]`: 1.56 (inactive).
Regarding `CC12C=CC(=O)C=C1CCC1C2=CCC2(C)C1CC[C@@H]2C(=O)CN1CCN(c2cc(N3CCCC3)nc(N3CCCC3)n2)CC1` (some centres undefined), the fold change is 0.969 (inactive).
Still for that read-out and setting: under `CCCCCCCCCCCCC/C=C/[C@@H](O)[C@H](CO)NC(=O)CCCCCCCCCCCCCCC` stands 1.03 (inactive); under `CC/C=C\C/C=C\C/C=C\CCCCCCCCCCCC(=O)O`, 0.989 (inactive); under `CCCCC/C=C\C/C=C\C/C=C\C/C=C\CCCC(=O)O[C@@H](CO)COCCCCCCCCCCCCCCCC`, 0.961 (inactive).
The same measure, in the same setting: next, `CCCCC[C@H](O)C/C=C1/C(=O)C=C[C@@H]1C/C=C\CCCC(=O)O`: 0.887 (inactive); `CCCCC/C=C\CC(O)/C=C/c1cccc(CC(O)CCCCO)n1` (centres undefined): 0.988 (inactive).
